Screening data as filed in PubChem.
This is one part of a sample in which hits are shown more often than they occur.
G9a block: qHTS Assay for Inhibitors of Histone Lysine Methyltransferase G9a | Histone-lysine N-methyltransferase EHMT2 (Homo sapiens), Q96KQ7 | G9a H3K9 monomethylation, AlphaScreen, 2 h | Potency, µM (top dose mostly 102 µM), most hits filed as inhibitors | hit rate 8.8% among 350,000; further: nearly all actives have a fitted effect of over 75% in size
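AlphaScreen detection with an anti-monomethyl H3K9 antibody quantified product after a 2 h room-temperature reaction containing 500 nM biotinylated H3K9 peptide, 20 µM SAM and 20 nM enzyme, which had been preincubated 15 min with compound.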
Glioma ERSR ind: qHTS for Inducers of the Endoplasmic Reticulum Stress Response (ERSR) in Human Glioma: qHTS; Potency, µM, actives largely listed as activators; U87-MG GRP78 promoter luciferase reporter, 16 h; AID 602332, 2012; hit rate 0.02% among 420,000; further: series mostly up to about 76 µM; nearly all actives have a fitted effect of over 35% in size
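Stably transfected U87-MG glioma cells carrying a GRP78-based luciferase sensor; 16 h compound incubation. Luminescence end-point read 10 min after Bright-Glo addition at room temperature.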
12-LOX inh: Primary qHTS assay for inhibitors of human arachidonate 12S-lipoxygenase (ALOX12): Round 2; Polyunsaturated fatty acid lipoxygenase ALOX12 (Homo sapiens), P18054; purified 12hLO, xylenol orange hydroperoxide absorbance; Potency, µM (titrated, usually from 108 µM), usual class: inhibitors; hit rate 1.1% among 580,000
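Hydroperoxide product was detected by ferrous iron/xylenol orange as the 573 to 405 nm absorbance ratio. Arachidonic acid at 40 uM (final) was turned over for 30 min at room temperature by 150 nM human 12hLO, pH 7.0 Hepes buffer, after 15 min compound preincubation.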
VDR inh: Inhibitors of the vitamin D receptor (VDR): qHTS. Vitamin D3 receptor (Homo sapiens), P11473. Potency, µM, usual class: inhibitors. AID 504847, 2011. VDR-SRC2-3 peptide fluorescence polarization, 2 h. hit rate 0.93% among 400,000
Target sequence (P11473 whole entry, looked up): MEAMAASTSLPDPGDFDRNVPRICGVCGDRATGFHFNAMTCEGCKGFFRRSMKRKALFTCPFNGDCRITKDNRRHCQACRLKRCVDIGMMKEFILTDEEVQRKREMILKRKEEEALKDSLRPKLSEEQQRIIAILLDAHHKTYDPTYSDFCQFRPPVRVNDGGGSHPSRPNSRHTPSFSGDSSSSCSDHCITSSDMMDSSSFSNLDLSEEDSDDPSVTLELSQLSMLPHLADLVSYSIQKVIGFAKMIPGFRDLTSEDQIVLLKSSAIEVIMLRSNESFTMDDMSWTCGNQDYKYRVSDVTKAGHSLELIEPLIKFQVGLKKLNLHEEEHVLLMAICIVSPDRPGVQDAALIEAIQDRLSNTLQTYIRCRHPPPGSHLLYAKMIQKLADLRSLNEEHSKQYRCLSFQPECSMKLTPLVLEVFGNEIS
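Reagent solutions, kept cold and dark, are dispensed first; compounds are then pinned in at 23 nl, plates briefly spun, and incubated 2 h at ambient temperature. Inhibition of VDR–SRC2-3 peptide binding is read by fluorescence polarization.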
Sfp PPTase inh: qHTS Assay for Inhibitors of Bacillus subtilis Sfp phosphopantetheinyl transferase (PPTase) | Biochemical Sfp PPTase activity, qHTS | hit rate 3.5% among 310,000 | AID 1490, 2009 | Potency, µM, usual class: inhibitors;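 further: the enzyme is Sfp with the accession as filed and its product quenches rhodamine fluorescence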
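Compounds were incubated with enzyme (final 15 nM) for 15 min at room temperature before substrate addition started the reaction. Fluorescence at 525 nm excitation, 598 nm emission was recorded immediately and after 30 minutes.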
Of the large screens only hits and unclear results are named; the others gave an inactive call; ! = not active in a repeat. The call rests on the fitted dose curve; in most records, active means well fitted curve in the direction sought with a large enough effect; inconclusive means small, poorly fitted or top-dose-only effect, or another doubt; inactive means no such curve, though single readings can be large; an effect the other way counts as inactive or inconclusive.

Cc1cccc(C(=O)c2ccc(C(C)(C)C)cc2)c1	none (no result: G9a block, Glioma ERSR ind, VDR inh, Sfp PPTase inh)
Cc1nnsc1C(=O)NNc1ccc(Cl)cc1	none (no result: G9a block)
Cc1ccc2c(c1)C(C)(C)C1(/C=C/c3ccc(Cl)cc3)NC(=O)CN21 (stereo not drawn)	none (no result: G9a block, Glioma ERSR ind, VDR inh, Sfp PPTase inh)
Cn1c(O)c(N=NC(=O)Cc2c[nH]c3ccccc23)c2ccccc21	none (no result: G9a block, Sfp PPTase inh)
Cc1ccc(S(=O)(=O)N2CCOCC2)cc1NC(=O)CN1CCN(c2ccc(O)cc2)CC1	G9a block inconclusive, 12-LOX inh inconclusive, Sfp PPTase inh 40µM
COC(=O)Cn1c(Br)nc2c1c(=O)[nH]c(=O)n2C	none (no result: G9a block, Glioma ERSR ind, VDR inh, Sfp PPTase inh)
O=C(CSc1ccc(-c2ccco2)nn1)c1ccc(F)cc1	G9a block 40µM, 12-LOX inh 28µM, VDR inh inconclusive, Sfp PPTase inh 32µM
CCOc1cccc2sc(NC(=O)c3ccc(S(=O)(=O)N4CCCCC4)cc3)nc12	12-LOX inh 45µM (no result: Sfp PPTase inh)
CCSc1nc2ccccc2n1CCC(=O)O	G9a block inconclusive
Cn1c(O)c(N=Nc2nc(-c3ccccc3)cs2)c2ccccc21	G9a block inconclusive, Sfp PPTase inh 56µM
N#Cc1ccc(CN2CCC3(CC2)COc2ccccc2C(=O)N3)cc1	none (no result: G9a block, Glioma ERSR ind, VDR inh, Sfp PPTase inh)
Cc1ccc(Cn2c(SCCC(C)C)nc3c2c(=O)[nH]c(=O)n3C)cc1	none (no result: G9a block, Glioma ERSR ind, VDR inh, Sfp PPTase inh)
COc1ccc(NC2=C(C(=O)N3CCOCC3)S(=O)(=O)c3ccccc32)cc1	none (no result: G9a block, Glioma ERSR ind, VDR inh, Sfp PPTase inh)
COc1cc(C(=S)N2CCCC2)cc(OC)c1OC	G9a block 39.8µM, Sfp PPTase inh 50.1µM
CC(C)(C)c1ccnc(N[C@H]2CO[C@H]3[C@@H]2OC[C@@H]3NC(=O)NCc2ccccc2)n1	none (no result: G9a block, Glioma ERSR ind, VDR inh, Sfp PPTase inh)
Cc1ccc(CNc2ccc(N3CCOCC3)c(Cl)c2)cc1	none (no result: G9a block)
COc1ccc(C(=O)Oc2c(OC)cc(C(=S)N3CCOCC3)cc2OC)cc1	G9a block 44.7µM
O=S1(=O)CCN2C(c3cc(F)ccc3F)=CSC2=N1	none (no result: G9a block, Glioma ERSR ind, VDR inh, Sfp PPTase inh)
C=CCc1cccc([C@@H]2[C@@H](C)CC[C@H]3C(=O)N4[C@@H](c5cc(OC)c(OC)c(OC)c5)c5[nH]c6ccccc6c5C[C@H]4C(=O)N23)c1	G9a block 50µM (no result: Glioma ERSR ind, 12-LOX inh, VDR inh)
Cc1ccc(S(=O)(=O)/N=C2\C=C(NS(=O)(=O)c3ccccc3)C(=O)c3ccccc32)cc1	12-LOX inh inconclusive, VDR inh inconclusive (no result: G9a block, Sfp PPTase inh)
CCN(CC)C(=O)C1=C(C)N(Cc2ccc(OC)cc2)C(=O)C(CC(=O)NCCN2CCOCC2)C1 (stereo not drawn)	12-LOX inh 16µM (no result: G9a block, VDR inh, Sfp PPTase inh)
COc1ccc(-c2nc(CNC(=O)NC(C)C)c(C)o2)cc1	none (no result: G9a block, Glioma ERSR ind, VDR inh, Sfp PPTase inh)
CCN(CC)S(=O)(=O)N(C)CC1CCCN(CCc2ccccc2OC)C1 (stereo not drawn)	none (no result: G9a block, Glioma ERSR ind, VDR inh, Sfp PPTase inh)
COc1cccc(-c2cc(C(=O)N[C@@H](C)c3ncccc3C)[nH]n2)c1	none (no result: G9a block, Glioma ERSR ind, VDR inh, Sfp PPTase inh)
CCCC[C@@H]1CNC(=S)N1CCC12CC3CC(CC(C3)C1)C2	12-LOX inh 35µM, VDR inh inconclusive
Cc1ccc2[nH]c(CCC(=O)N3CC[C@H](CO)[C@H](O)C3)nc2c1C	none (no result: G9a block, Glioma ERSR ind, VDR inh, Sfp PPTase inh)
Cc1nc(SC(C)C(=O)c2c(N)n(C)c(=O)n(C)c2=O)c2c(C)c(C)sc2n1 (stereo not drawn)	G9a block 7.08µM, 12-LOX inh inconclusive (no result: Sfp PPTase inh)
Cc1cc(C)c2c(C)c(C(=O)Nc3nonc3-c3cccs3)oc2c1	none (no result: G9a block, Glioma ERSR ind, VDR inh, Sfp PPTase inh)
Cc1ccccc1CNc1ncnc2ccccc12	none (no result: G9a block, Glioma ERSR ind, VDR inh, Sfp PPTase inh)
Brc1ccc(OCCCCCN2CCOCC2)cc1	G9a block 3.2µM, 12-LOX inh inconclusive
COc1ccc(S(=O)(=O)Oc2c(OC)cc(C(=S)N3CCOCC3)cc2OC)cc1	G9a block 22.4µM, 12-LOX inh inconclusive, VDR inh inconclusive, Sfp PPTase inh 28.2µM
CCCCCCNC(=O)c1cc(-c2ccco2)nc2ccccc12	G9a block 8.91µM, 12-LOX inh inconclusive, VDR inh inconclusive, Sfp PPTase inh inconclusive
CCOC(=O)C1(C)NC(c2cccs2)C2C(=O)N(c3ccc(OC)cc3)C(=O)C21 (stereo not drawn)	VDR inh 32µM
COC(=O)c1cc2oc(C)cc2n1Cc1cccc(Cl)c1	G9a block 14µM (no result: Sfp PPTase inh)
CCCOc1nc2ccccc2nc1C(C#N)C(=O)NCc1ccccc1 (stereo not drawn)	none (no result: G9a block, Glioma ERSR ind, VDR inh, Sfp PPTase inh)
CCOC(=O)C1CCCN(c2c(NCCC(C)C)c(=O)c2=O)C1 (stereo not drawn)	none
CCOc1cc(/C=C2\C(=O)NN(c3ccccc3)C2=O)cc([N+](=O)[O-])c1O	G9a block 32µM, 12-LOX inh inconclusive, VDR inh inconclusive
